# Screens (PubChem)
# TDP1 cell CPT: growth inhibition of DT40 Tdp1-/-;hTDP1 cells with camptothecin (screen for TDP1 inhibitors). chicken DT40 Tdp1-/-;hTDP1 cells + 20 nM CPT, ATP luminescence, 48 h. actives 12% (n = 420,000). Potency, µM (titrated, usually from 46.2 µM), without a hit: top-dose activity change, negative = growth inhibition, most hits filed as inhibitors; also: nearly all actives have a fitted effect of over 55% in size
#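 Chicken DT40 Tdp1-/- cells stably complemented with human TDP1 were seeded at 400 cells/well in medium containing 20 nM camptothecin, exposed to pin-transferred compounds, and grown at 37 °C for at least 48 hr. Viability was read as ATP luminescence.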
# RORg inh: blocks mouse ROR gamma transcriptional activity | Potency, µM (series often up to 53.6 µM), inactives show top-dose activity change, negative = inhibition, most hits filed as inhibitors | Drosophila S2 Gal4-RORgamma UAS-luciferase reporter, 20 h | actives 5.4% (n = 310,000) | P51450; also: nearly all actives have a fitted effect of over 60% in size
#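 ROR gamma transcriptional activity was tracked as Gal4-UAS luciferase output in stably transfected Drosophila Schneider cells, with compound added 1 hr before 700 uM copper sulfate induction and a 20 hr ambient-temperature incubation.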
# ALOX12 inh: ALOX12 (human) lipoxygenase inhibition. purified 12hLO, xylenol orange hydroperoxide absorbance. actives 1.1% (n = 580,000). AID 1671190. Potency, µM (top dose mostly 108 µM), inactives show at the top dose activity change, negative = inhibition, actives largely listed as inhibitors. P18054
# Target sequence (P18054 whole entry, looked up): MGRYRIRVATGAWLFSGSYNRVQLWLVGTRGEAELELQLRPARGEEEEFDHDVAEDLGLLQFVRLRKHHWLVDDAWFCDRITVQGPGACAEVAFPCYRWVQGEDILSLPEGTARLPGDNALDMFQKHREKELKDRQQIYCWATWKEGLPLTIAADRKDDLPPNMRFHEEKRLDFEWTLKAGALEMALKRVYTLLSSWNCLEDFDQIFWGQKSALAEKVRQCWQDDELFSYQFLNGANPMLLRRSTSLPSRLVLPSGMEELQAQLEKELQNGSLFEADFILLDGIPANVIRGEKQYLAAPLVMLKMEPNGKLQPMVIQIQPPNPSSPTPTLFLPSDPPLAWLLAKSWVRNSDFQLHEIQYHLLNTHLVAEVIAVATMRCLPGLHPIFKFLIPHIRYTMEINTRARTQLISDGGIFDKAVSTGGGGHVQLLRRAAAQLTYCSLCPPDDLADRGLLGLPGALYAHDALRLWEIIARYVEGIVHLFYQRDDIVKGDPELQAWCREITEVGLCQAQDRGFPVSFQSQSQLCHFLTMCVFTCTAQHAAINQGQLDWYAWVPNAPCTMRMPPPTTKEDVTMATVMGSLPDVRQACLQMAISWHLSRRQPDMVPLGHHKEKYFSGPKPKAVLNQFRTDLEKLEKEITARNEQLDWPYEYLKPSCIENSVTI
#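 Purified human 12hLO at 150 nM in 25 mM Hepes, 0.01% Triton X-100, pH 7.0, preincubated 15 min at room temperature with compound. Reaction started with 40 uM arachidonic acid, 30 min at room temperature. Hydroperoxide measured by Fe-xylenol orange, 573/405 nm absorbance ratio.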
# ELG1 DNA repair: ELG1-dependent DNA repair inhibition. HEK293T ELG1-luciferase reporter, luminescence, 16 h; DNA damage induced by 5-fluorouridine. Potency, µM (titrated, usually from 46.1 µM), inactives show at the top dose activity change, negative = inhibition, most hits filed as inhibitors. actives 2.3% (n = 330,000). AID 504467; also: nearly all actives have a fitted effect of over 55% in size
#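 HEK293T cells expressing luciferase-tagged ELG1 (2,000/well) received 5-Fluorouridine plus compound or DMSO for 16 hr at 37 °C. Luciferase was read by ONE-Glo luminescence after 30 min at room temperature.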
# VP16 counter: counter-screen for ROR gamma inhibitors: Gal4-VP16 reporter; Drosophila S2 Gal4-VP16 UAS-luciferase, luminescence, 20 h; actives 3.5% (n = 310,000); Potency, µM (series often up to 53.6 µM), without a hit: at the top dose activity, negative = inhibition, usual class: inhibitors; AID 2546;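 also: Gal4-VP16 expression switched on by copper sulfate through the metallothionein promoter; nearly all actives have a fitted effect of over 50% in size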
# TDP1 cell noCPT: qHTS for Inhibitors of human tyrosyl-DNA phosphodiesterase 1 (TDP1): qHTS in cells in absence of CPT. DT40 Tdp1-/- hTDP1 cells, no CPT, ATP luminescence, 48 h. Potency, µM (titrated, usually from 46.2 µM), for the others: at the top dose activity change, negative = growth inhibition, usual class: inhibitors. actives 15% (n = 420,000); also: nearly all actives have a fitted effect of over 55% in size
#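 Growth of hTDP1-complemented DT40 Tdp1-knockout cells is measured by ATP luminescence after at least 48 hr compound exposure at 37 °C, with DMSO substituting for the 20 nM CPT used in the parallel screen.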
# The depositor's hits bear a star; ? = inconclusive; nt = no result shown; [ ] = another dose, or the depositor's remark. A selection: hits, their analogues and other compounds. The true share with any hit is near 15%. Calls follow the shape of the dose curve; as a rule, active = well fitted curve in the direction sought with a large enough effect; inconclusive = small, poorly fitted or top-dose-only effect, or another doubt; inactive = no such curve, though single readings can be large; an effect the other way counts as inactive or inconclusive. % is scaled to controls: 0 for no effect and ±100 for the full control effect; potency is read from the fitted curve at half-maximal effect.
SMILES,TDP1 cell CPT,RORg inh,ALOX12 inh,ELG1 DNA repair,VP16 counter,TDP1 cell noCPT
COC(=O)c1ccc(C(=O)OC)c(NC(=O)COC(=O)C2CCC(C(C)(C)C)CC2)c1 (centres undefined),23.1µM*,3.6%,-16.0%,-28.6%,-7.7%,?
CSCCC(NS(=O)(=O)c1ccc2c(c1)OCCO2)C(=O)N(C)Cc1ccc(F)cc1 (centres undefined),23.1µM*,nt,-17.0%,?,nt,13µM*
CN(CC(=O)Nc1ccc(Cl)c(C(F)(F)F)c1)C(=O)C1CCC1,?,nt,?,-1.3%,nt,?
COc1ccc(Cl)cc1NC(=O)c1c(NCc2ccc(C)o2)sc2c1CCC(C)C2 (centres undefined),?,nt,3.8%,nt,nt,16.4µM*
CC(=O)Nc1ccc2nc(-c3ccncc3)[nH]c2c1,-1.5%,-19.4%,1.8%,?,-5.6%,-2.9%
CN(C)S(=O)(=O)c1cc(NC(=O)CN2CCN(c3ccccc3F)CC2)ccc1Cl,?,20.7%,35.6%,-18.3%,-0.3%[10 µM],20.6µM*
CN1C(=O)c2cncnc2OCC1CNC(=O)Cc1cccc(Cl)c1 (centres undefined),nt,nt,25.1%[176 µM],nt,nt,nt
CCOc1ccccc1NC(=O)C(C)n1nnc2sc3c(c2c1=O)CCCC3 (centres undefined),?,nt,-3.4%,nt,nt,14.6µM*
Cc1cccc(NC(=O)Cn2cccc2-c2nc(-c3ccc(F)cc3)no2)c1,nt,nt,13.6%,nt,nt,nt
CCOc1ccc(NC(=O)COc2ncnc3ccccc23)c([N+](=O)[O-])c1,nt,nt,-10.0%,nt,nt,nt
O=C(c1ccc2c(c1)CCN2S(=O)(=O)c1ccccc1)N1CCN(c2cccc(Cl)c2)CC1,?,nt,-7.9%,nt,nt,?
COc1cccc(NC2c3ccccc3C(=O)N2Cc2ccccc2Cl)c1 (centres undefined),?,-4.1%,-0.1%,-6.3%,-2.9%,?
CC1c2cc3c(cc2CCN1C(=O)c1ccc(Cl)cc1)OCCCO3 (centres undefined),16.4µM*,22.0%,11.3%,23.1µM*,0.4%,13µM*
CC(C)(C)c1ccc(C(=O)c2c[nH]c(C(=O)NCc3ccco3)c2)cc1,-29.9%,?,62.9%,?,12.6µM*,?
CCCCCc1ccc(C#Cc2ccc(OC)cc2)cc1,nt,nt,26.7%,nt,nt,nt
COc1ccc(NC(=S)NCCc2ccc(Cl)cc2)c(OC)c1,?,4.47µM*,-36.2%,-20.1%,11.2µM*,?
O=C1OCCN1C1CCN(Cc2ccc(C(F)(F)F)cc2)CC1,nt,nt,12.0%[6.33 µM],nt,nt,nt
OC(c1ccccc1)c1cc2n(n1)CCN(Cc1cncn1C1CC1)C2 (centres undefined),nt,nt,48.6%,nt,nt,nt
CC(N[C@H]1CCCC[C@H]1NC(=O)c1ccc(Cl)cc1)c1cccc2ccccc12 (some centres undefined),nt,nt,-3.6%[57.4 µM],nt,nt,nt
COc1ccc(-c2ccc3ncc(Nc4ccc(C(N)=O)cc4)n3n2)cc1OC,nt,nt,19.9%[176 µM],nt,nt,nt
O=C(COc1cc(F)ccc1[N+](=O)[O-])Nc1ccc2c(c1)OCO2,3.9%,nt,32.3%,?,nt,-1.1%
CCOC(=O)/C(O)=C/c1ncc(C(F)(F)F)cc1Cl,23.1µM*,8.91µM*,-16.7%,9.6%,10µM*,?
CCOc1ccc(S(=O)(=O)N2CCCC(C(=O)N3CCN(c4ccccc4)CC3)C2)cc1 (centres undefined),16.4µM*,?,169.9%,0.0%,?,20.6µM*
CC(C)(C)c1cc(CSC(=S)NC2CCS(=O)(=O)C2)c(Br)c(C(C)(C)C)c1 (centres undefined),6.51µM*,?,25.6%,?,?,11.6µM*
CN(CC(=O)Nc1ccc(F)c(Cl)c1)Cc1nc2ccccc2c(=O)[nH]1,nt,nt,28.9%,nt,nt,nt
N#CCCN1CCN(S(=O)(=O)c2ccc(C3CCCCC3)cc2)CC1,13µM*,nt,-1.7%,6.5%,nt,-12.9%
